Values joined by “and” are separate entries in the source; they are usually repeats but may differ in a detail not shown here. Identical values can stand only once. In all, about 410,000 compounds went through this assay and about 18,000 (4.4%) were called active. Inconclusive results (about 7%) are left out. The sample as a whole holds a higher share of actives than the screen did. Unmarked numbers belong to inactive results. No stated cut-off is given here; in the data, active means activity change below about -60%; inconclusive means no clear call, values can overlap the other calls; inactive means above about -39%.
On the % scale 0 is the no-effect control and ±100 the full control effect.

A short description of this assay: qHTS Assay for inhibitors of the human cytomegalovirus (HCMV). As to conditions: HFF cells, HCMV-luciferase reporter, 72 h; at 57.5 µM; stronger effect = lower value. The gist of the method:
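Luciferase read-out from HCMV-luciferase-infected HFFs (MOI 1 PFU/cell) 72 h post infection at 37C; compounds added after 16 h cell attachment; activity normalized between buffer-only basal and Salinomycin (10uM) inhibitor controls.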
`CC(=O)N1CCCc2cc(S(=O)(=O)N3CCCC(C(=O)N4CCN(c5cccc(Cl)c5)CC4)C3)ccc21` (stereo unspecified): the activity change, negative = inhibition is -72.9% (active) and -95.8% (active).
The same measure for `Cc1ccc(C)c(N2CCN(Cc3nnc(-c4ccccc4)o3)CC2)c1`: 27.7%; for `O=C(Cn1nc(C(F)(F)F)c2c1CCCC2)Nc1ccc(Cl)cc1`: -105% (active).
Turning to `CCOc1cc(C(=O)N2CCc3cc(OC)c(OC)cc3C2)ccc1OC(F)F`, the activity change, negative = inhibition was -71.6% (active).
The same measure for `Cc1ccsc1C1C(C#N)=C(N)OC2=C1C(=O)CC(C)C2` (stereo unspecified): 68.7%; for `CC(C)CNc1ncnc2c1cnn2Cc1ccc(Cl)cc1`: -30.5%; for `CS(=O)(=O)N1CCc2nc(-c3ccccc3)sc2C1`: 154%.
To `COc1ccc(C(=O)C[n+]2ccc(C)cc2)cc1` belongs 72%; to `Cc1ccc(CS(=O)(=O)c2ncc(Cl)c(C(=O)Nc3nnc(C)s3)n2)cc1`, -111% (active).
To `COc1ccc(NC(=O)c2ccc3nc(C(C)C)oc3c2)cc1OC` belongs 6.52%; to `CC(=O)N1C[C@@H](CO)[C@@H](N(C)C(=O)c2ccco2)C[C@H]1c1ccccc1`, -4.23%.
Consider `N#Cc1cccc(NC(=O)N[C@H]2CC[C@@]34CCCN3C(=O)CCC[C@H]4C2Cc2ccccc2)c1` (stereo partly specified), for which the activity change, negative = inhibition is 0.85%.
The same measure for `COc1ccc(NC(C)=O)cc1NC(=O)CN1CCN(c2ccc(F)cc2)CC1`: -5.69%; for `c1ccc2c(c1)OCC(c1nn3cnnc3s1)O2` (stereo unspecified): -4.38%; for `O=C(Nc1ccc(F)cc1F)c1ccc2c(=O)n3c(nc2c1)CCCCC3`: 61.7%.
The same measure for `CCOC(=O)c1cc2c(=O)n3ccccc3nc2n(CCCOC)c1=NC(=O)C(C)(C)Oc1ccc(Cl)cc1`: 6.81%.
To `CCOc1cc2[nH]c(=S)n(CCN3CCCCC3C)c(=O)c2cc1OCC` (stereo unspecified) belongs 0.001%; to `O=C(CSc1nnc(CNC(=O)c2ccc(F)cc2)o1)Nc1ccc2c(c1)OCO2`, -6.33%; to `CCCn1c(NCc2ccc(N(CC)CC)cc2)nc2ccccc21`, -5.55%.
For the molecule `C[C@H](CO)N1C[C@H](C)[C@H](CN(C)CC2CC2)Oc2ccc(NC(=O)CCN3CCOCC3)cc2C1=O`, the activity change, negative = inhibition was -26.7%.
As to `C[C@@H]1Cn2cnc(C(=O)Nc3ccc(CNC(=O)OC(C)(C)C)cc3)c2C(=O)N1`, the activity change, negative = inhibition is -101% (active).
To `O=C1CSC2(C(=O)N(Cc3ccccc3)c3ccccc32)N1c1cccc(F)c1` (stereo unspecified) belongs -27.5%.
As for `COc1ccc(NC(=O)C[C@H]2C(=O)N(CCc3ccccc3)C[C@@H]2C)cc1`, the activity change, negative = inhibition was 5.53%.
As to `Cc1scc(C(=O)NNC(=S)NCC(C)C)c1C`, the activity change, negative = inhibition was -1.28%.
The same measure for `COCCNC(=O)c1cc(-c2cccc(Cl)c2)on1`: -70.5% (active); for `COc1cc(NC(=O)Cn2c(=O)n(Cc3ccco3)c(=O)c3oc4ccccc4c32)cc(OC)c1`: -18.5%; for `O=C(COc1ccccc1)OCc1cc(=O)n2nc(-c3cccs3)sc2n1`: 24.1%.
To `CC(C)(C)OC(=O)C[C@H]1C/C=C\C[C@@H](CC(=O)N[C@H](CO)Cc2ccccc2)C(=O)NC[C@@H](c2ccccc2)OC1=O` belongs -8.79%; to `COc1ccc(OC)c(NC(=O)C2(C)CCN2C(=O)Cc2ccccc2)c1` (stereo unspecified), -33.9%; to `Cc1ccccc1CSc1nc2c([nH]c3ccccc32)c(=O)n1C`, 34.5%.
In the case of `Cc1ccccc1Cn1nc(C)c(NC(=O)c2cc(-c3ccc(F)cc3)on2)c1C`, the activity change, negative = inhibition was -10.2%.
The same measure for `CCOC(=O)CNc1nc(Cl)nc(Nc2ccc(OC)cc2OC)n1`: -6.89%; for `CC(=O)Nc1ccc(NC(=O)COc2ccc(S(=O)(=O)NC(C)c3ccccc3)cc2)cc1` (stereo unspecified): 28.7%; for `CSc1ccc(Cl)c(C(=O)OCC(=O)N2CCNC2=O)c1`: -17%.
The same measure for `C[C@@H]1CCCCO[C@H](CN(C)Cc2ccccc2)[C@@H](C)CN([C@H](C)CO)C(=O)c2cc(NS(=O)(=O)c3ccc(Cl)cc3)ccc2O1`: -31.2%.
To `COCCNC(=S)N/N=C/c1c(C)[nH]c2ccccc12` belongs -68.5% (active); to `COc1ccc(-c2ccc(Nc3ccc(S(=O)(=O)N4CCCC4)cc3)nn2)cc1OC`, -67% (active); to `NC(=S)NN=Cc1ccc(OC(=O)COc2cc(Cl)c(Cl)cc2Cl)cn1`, -75.3% (active).
As for `CCN(CC)CCNC(=O)c1ccc(NC(=O)c2c(F)cccc2Cl)cc1`, the activity change, negative = inhibition was -23.1%.
To `CCOc1ccc2[nH]c3nc(SCC(=O)NC4CCCC4)nnc3c2c1` belongs -31.8%; to `CCOC(=O)c1cc2c(n(-c3ccc(C)cc3)c1=O)CCCC2=O`, -27.5%; to `Cc1ccc(NC(=O)c2ccc3[nH]c(C)cc(=O)c3c2)c(C)c1`, -8.34%.
The same measure for `CCCN1CCN(CCCNC(=O)c2ccc3nc(Cc4ccccc4)oc3c2)CC1`: 8.36%; for `CCOc1ccc(C(C(=O)NC2CCCC2)N(C(=O)c2snc(C(N)=O)c2N)C2CCCC2)cc1` (stereo unspecified): -24.5%.
The same measure for `Cc1ccc(-c2nn3c(=O)cc(CN4CCN(C(=O)Nc5cccc(C(F)(F)F)c5)CC4)nc3s2)cc1`: 10.5%; for `COc1ccc(CCNC(=O)COC(=O)Cc2ccccc2F)cc1`: 3.43%; for `O=C(N/N=C/c1c(O)n(C2CC2)c(=S)[nH]c1=O)c1ccccc1Cl`: -9.9%.
As for `CCOC(=O)c1ccc(-c2ccc(/C=C(\C#N)C(=O)Nc3ccc(C)cc3)o2)cc1`, the activity change, negative = inhibition was 31.4%.
The same measure for `COc1cccc(N2CCN(c3ccc4nnc(CCC(=O)N5CCN(C)CC5)n4n3)CC2)c1`: -14.4%.
Consider `CN(Cc1ccccc1)c1ccc(-c2nc(-c3ccccc3)no2)cc1[N+](=O)[O-]`, for which the activity change, negative = inhibition is 22.8%.
The same measure for `CCOC(=O)c1cc(C(=O)Nc2ccc(S(=O)(=O)Nc3ccc(OC)cc3)cc2)nn1C`: 2.74%.

The values above are taken from PubChem BioAssay AID1259415 (National Center for Advancing Translational Sciences (NCATS), 2018).
